Bioassay records: PubChem, National Center for Advancing Translational Sciences (NCATS)
HttQ103 aggreg: inhibitors of mutant huntingtin aggregate formation in PC12 cells; PC12 HttQ103-GFP aggregates, Acumen cytometry, 40 h; Potency, µM (series often up to 46.1 µM), most hits filed as inhibitors; 220,000 tested, 1.1% active; also: nearly all actives have a fitted effect of over 60% in size
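Using laser scanning cytometry, GFP-positive aggregates were counted after lysis of PC12 cells induced with 100 nM tebufenozide to express HTT exon 1 Q103–GFP. Compounds were tested in titration.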
PNC assembly inh: inhibitors of perinucleolar compartment assembly | PC3M PTB-GFP, PNC prevalence imaging, 16 h; active compounds read low | activity change (PNC), negative = inhibition, % at 10 µM | 140,000 tested, 3.1% active | AID 2417;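 active = readout at or below -70, meaning at least 70% loss of cells showing the perinucleolar compartment, a nuclear body marking cancer cells; inconclusive = readout between -30 and a set limit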
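Read-out is percentage of cells bearing a perinucleolar compartment, from automated 20x imaging of fixed, Hoechst-stained PC3M PTB-GFP cells. Cells were seeded 4 h, then exposed 16 h to compound (23 nl of library stock) in duplicate plates.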
IMPase inh: cell-permeable inhibitors of inositol monophosphatase (IMPase). P97697. CHO-M1 cells, IP1 accumulation, HTRF TR-FRET ratio. inhibition (IP1 accumulation), % at 46.1 µM. 120,000 tested, under 10 active; active = well fitted curve in the direction sought with a large enough effect in the signal ratio, not every such curve was filed as active; inconclusive = small, poorly fitted or top-dose-only effect, or a change in a side signal; inactive = no such curve, though single readings can be large or run the other way; the % refers to the signal ratio;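 also: cells stimulated with carbachol in lithium chloride buffer; higher means more IMPase inhibition seen as more IP1 and lower FRET ratio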
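Carbachol-driven Gq signalling in CHO-M1 cells (2000/well) generates IP1. Compounds that block IMPase raise IP1 and so reduce the FRET signal from Eu-anti-IP1 and d2-IP1 after a 10 min room-temperature lysis.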
HTT ATP protect: cytoprotection in Huntington HTT-Q103 PC12 cell model; PC12 HTT-Q103 induced, cytoprotection, ATP luminescence, 40 h; Potency, µM (top dose mostly 56.4 µM), hits mostly activators; 230,000 tested, 0.14% active; AID 1471; also: nearly all actives have a fitted effect of over 45% in size
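Rat PC12, Q103 Htt exon1-GFP fusion, ecdysone promoter; tebufenozide inducer 100 nM final; compound titration; qHTS, 1500 cells/well; ATPlite luminescent read.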
ALOX12 inhib: inhibitors of human 12-lipoxygenase (ALOX12); P18054; purified 12-hLO, xylenol orange hydroperoxide absorbance; Potency, µM (top dose mostly 57.1 µM), most hits filed as inhibitors; 150,000 tested, 0.12% active; also: nearly all actives have a fitted effect of over 55% in size
Target sequence (P18054 whole entry, looked up): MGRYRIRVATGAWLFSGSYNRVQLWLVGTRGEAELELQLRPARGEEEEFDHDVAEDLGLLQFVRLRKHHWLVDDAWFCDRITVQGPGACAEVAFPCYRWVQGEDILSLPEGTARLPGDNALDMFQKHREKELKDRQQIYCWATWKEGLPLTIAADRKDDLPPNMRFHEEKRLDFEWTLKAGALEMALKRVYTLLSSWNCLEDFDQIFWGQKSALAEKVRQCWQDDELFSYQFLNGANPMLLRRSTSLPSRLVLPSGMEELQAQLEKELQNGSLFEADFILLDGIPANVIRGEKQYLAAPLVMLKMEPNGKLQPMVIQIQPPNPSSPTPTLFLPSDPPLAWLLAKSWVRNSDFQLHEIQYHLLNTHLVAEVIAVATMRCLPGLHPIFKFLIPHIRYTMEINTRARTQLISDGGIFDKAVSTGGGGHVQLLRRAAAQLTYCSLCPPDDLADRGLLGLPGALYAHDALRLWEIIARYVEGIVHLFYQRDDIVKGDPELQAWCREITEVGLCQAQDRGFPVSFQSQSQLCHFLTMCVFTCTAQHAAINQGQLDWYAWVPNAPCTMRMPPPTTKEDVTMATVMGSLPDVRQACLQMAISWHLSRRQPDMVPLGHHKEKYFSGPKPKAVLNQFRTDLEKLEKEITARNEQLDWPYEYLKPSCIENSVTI
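Lipoxygenase turnover measured by absorbance at 573 and 405 nm after Fe-XO development. Human 12hLO 150 nM, arachidonate 40 uM, pH 7.0 Hepes buffer with detergent; 15 min compound preincubation, 30 min reaction.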
NPSR antag: neuropeptide S receptor (human) antagonism, cAMP; 220,000 tested, 1% active; Potency, µM (highest dose often 38.3 µM), hits mostly inhibitors; CHO-NPSR cells, cAMP TR-FRET, antagonist mode; Q6W5P4; also: nearly all actives have a fitted effect of over 50% in size
Each line names hits and unclear results; the compound was inactive in the other large screens. Sampled rows, rich in hits. Any-hit rate of the full collection: about 3.3%. Unless noted, calls follow the shape of the dose curve; as a rule, active = well fitted curve in the direction sought with a large enough effect; inconclusive = small, poorly fitted or top-dose-only effect, or another doubt; inactive = no such curve, though single readings can be large; an effect the other way counts as inactive or inconclusive.

C1CCC(NC(=NC2C3CC4CC(C3)CC2C4)N2CCOCC2)CC1 (stereo not drawn)	none (no result: HttQ103 aggreg, PNC assembly inh, IMPase inh, ALOX12 inhib, NPSR antag)
CC(=O)c1ccc(-n2cc(-c3ccc(C(C)(C)C)cc3)[n+]3c2SCCC3)cc1	HttQ103 aggreg 10µM (no result: PNC assembly inh, IMPase inh, ALOX12 inhib)
CCCC(=O)NC(c1cccs1)c1cc([N+](=O)[O-])c2cccnc2c1O (stereo not drawn)	HttQ103 aggreg 11µM, ALOX12 inhib inconclusive
O=C1c2ccccc2C(=O)N1Nc1ccccc1	PNC assembly inh -106.0
COC(=O)c1cccc(NS(=O)(=O)c2ccc(OC)c(OC)c2)c1C	PNC assembly inh -84
CCOC(=O)C(C)Sc1nc2c(c(=O)[nH]c(=O)n2C)n1C/C=C(/C)Cl (stereo not drawn)	none
COc1cc2[nH]c(=O)n(CCC(=O)N3CCN(Cc4ccc5c(c4)OCO5)CC3)c(=O)c2cc1OC	HttQ103 aggreg inconclusive (no result: PNC assembly inh, IMPase inh, ALOX12 inhib)
c1cnc2c(c1)ccc1cccnc12	HttQ103 aggreg 7.94µM
CCCCNC(=S)NCc1ccc2[nH]c(C)cc2c1	PNC assembly inh -114.6, ALOX12 inhib inconclusive (no result: IMPase inh, HTT ATP protect)
O=C(c1csnn1)N1CCC2(CC1)CN(c1cccc(-c3ccccc3)c1)C2	none (no result: HttQ103 aggreg, PNC assembly inh, IMPase inh, NPSR antag)
Cc1ccc(C)c(N2CCN(CCCNC(=O)Cn3cccc3C(=O)c3ccccc3C)CC2)c1	HttQ103 aggreg 15.8µM, NPSR antag inconclusive (no result: PNC assembly inh, IMPase inh, ALOX12 inhib)
O=C1CCCCCN1CP(=O)(O)CCc1ccccc1	none
O=C(NNc1ccccc1Br)C(=O)n1ccc2ccccc21	HTT ATP protect 3.5µM (no result: IMPase inh)
Oc1ccc(Nc2nc3ccccc3nc2Nc2ccc(O)cc2)cc1	HttQ103 aggreg inconclusive, HTT ATP protect inconclusive, NPSR antag 10µM
Cc1nnc(NC(=O)C2CCCCC2)s1	none
CC(CCc1ccccc1)NC(=O)c1ccc(NC(=O)c2cccc(Br)c2)cc1 (stereo not drawn)	PNC assembly inh -113.4 (no result: IMPase inh, HTT ATP protect)
COc1c(C)c2c(c(O)c1CC=C(C)CCC(=O)OCCN1CCOCC1)C(=O)OC2	none (no result: PNC assembly inh, IMPase inh, NPSR antag)
N#Cc1cc(Oc2cccc3cccnc23)c(-n2nnc3ccccc32)cc1C#N	ALOX12 inhib 10µM, NPSR antag inconclusive
Cc1occc1C(=O)Nc1ccc(S(N)(=O)=O)cc1	none (no result: PNC assembly inh, IMPase inh, ALOX12 inhib)
N#C/C(=C\Nc1ccccc1O)c1nc2ccccc2o1	HttQ103 aggreg 5.62µM, NPSR antag inconclusive (no result: IMPase inh)
Cc1cc(C)c(S(=O)(=O)N(CC(=O)NCc2cccnc2)C2CCCCC2)c(C)c1	PNC assembly inh -88
O=CCCCC=O	HTT ATP protect inconclusive (no result: PNC assembly inh, IMPase inh, NPSR antag)
COc1ccc(C(=O)N2CCC3(CCN(Cc4ccccc4OC)CC3)CC2)cc1	none (no result: HttQ103 aggreg, PNC assembly inh, IMPase inh, NPSR antag)
O=C(CCc1ccccc1)NNC(=O)c1ccccn1	HttQ103 aggreg 13µM (no result: PNC assembly inh, IMPase inh, ALOX12 inhib)
Cc1cc(C)c2c(N)c(C(=O)NCc3ccco3)sc2n1	PNC assembly inh -98
CC(C)CC(C(=O)Nn1cnnc1)N1C(=O)c2ccccc2C1=O (stereo not drawn)	PNC assembly inh -100
CCCNC(=O)c1c(N)n(-c2cc(OC)cc(OC)c2)c2nc3ccccc3nc12	HttQ103 aggreg 18µM
CC(C)(C)c1cc(C(=O)Nc2ccccc2)ccn1	PNC assembly inh -121.7
CN1CCN(S(=O)(=O)c2ccc(Br)s2)CC1	HttQ103 aggreg inconclusive
CC(C)Sc1nc2sc3c(c2c(=O)n1-c1ccccc1)CCCC3	none (no result: HttQ103 aggreg, PNC assembly inh, HTT ATP protect, ALOX12 inhib, NPSR antag)
COc1cc(C2c3c(oc4ccc(F)cc4c3=O)C(=O)N2Cc2ccc3c(c2)OCO3)ccc1O (stereo not drawn)	none (no result: HttQ103 aggreg, PNC assembly inh, HTT ATP protect, ALOX12 inhib, NPSR antag)
Cc1cc(C)nc(NC(N)=NCCc2c[nH]c3ccccc23)n1	none (no result: PNC assembly inh, IMPase inh, ALOX12 inhib)
O=c1[nH]c(-c2ccco2)nc2sc3c(c12)CCCC3	PNC assembly inh -116 (no result: IMPase inh)
CC(=O)c1c(C)oc2ccc(N(C(C)=O)S(=O)(=O)c3ccc(Cl)c([N+](=O)[O-])c3)cc12	HttQ103 aggreg 11.2µM, PNC assembly inh inconclusive, NPSR antag inconclusive
COC(=O)c1ccc(C(/C=C/[C@@H](C)C(=O)NCCc2c[nH]c3ccccc23)NC(=O)OCc2ccccc2)cc1 (stereo partly drawn)	none (no result: HttQ103 aggreg, PNC assembly inh, IMPase inh, NPSR antag)
O=C(c1cnc2ccccc2n1)N1CCN(c2ccc(C(F)(F)F)cn2)CC1	none (no result: PNC assembly inh, IMPase inh, ALOX12 inhib)
O=C(NC1CCCCC1)C(c1ccc(F)cc1)N(Cc1ccco1)C(=O)CN1C(=O)c2ccccc2S1(=O)=O (stereo not drawn)	HttQ103 aggreg 22.4µM (no result: IMPase inh)
COc1cccc(N2C(=O)C3NN=C(C(=O)CN4C(=O)c5ccccc5C4=O)C3C2=O)c1 (stereo not drawn)	none (no result: PNC assembly inh, IMPase inh, ALOX12 inhib)
COc1ccccc1NC1=C(Cl)C(=O)N(c2ccccc2)C1=O	PNC assembly inh -114 (no result: IMPase inh, HTT ATP protect)
COC(=O)CCC(=O)Nc1ccc(NC(=O)CCC(=O)OC)cc1	none
C=CCN(CC=C)C(=O)Nc1cc(OC)ccc1OC	NPSR antag inconclusive (no result: PNC assembly inh, IMPase inh, ALOX12 inhib)
CNC(=O)C[C@@H](N)C(=O)N[C@@H](C(=O)N[C@@H]1C(=O)N2[C@@H]1SC(C)(C)[C@@H]2C(=O)O)c1ccc(O)cc1	none (no result: PNC assembly inh, IMPase inh, ALOX12 inhib, NPSR antag)
Cc1ccc(S(=O)(=O)Nc2ccccc2C(=O)Nc2nc(-c3ccc(F)cc3)cs2)cc1	NPSR antag inconclusive (no result: IMPase inh)
O=C(CNC(=O)c1ccccc1Cl)N/N=C/c1ccc([N+](=O)[O-])s1	HttQ103 aggreg 11µM
N#CC1=C(SCC(=O)NC23CC4CC(CC(C4)C2)C3)NC(=O)C(C#N)C12CCCCC2 (stereo not drawn)	HttQ103 aggreg 3.5µM
COC(=O)c1cccc(NS(=O)(=O)c2ccc(OC)cc2)c1C	PNC assembly inh inconclusive
CCCCNC(=O)CSc1nc2ccccc2n1S(=O)(=O)c1ccc(Cl)cc1	PNC assembly inh -119
